Compound activity as filed in PubChem.
This is a sample that favours compounds with a hit; in the whole collection about 2.7% have one here.
Neddylation inh: inhibitors of cullin neddylation, primary screen, biochemical, TR-FRET, uHTS, NAE and Ubc12; calls only at 25 µM; hit rate 0.58% among 360,000; in the data active = inhibition above about 36%
Target sequence (P61081 whole entry, looked up): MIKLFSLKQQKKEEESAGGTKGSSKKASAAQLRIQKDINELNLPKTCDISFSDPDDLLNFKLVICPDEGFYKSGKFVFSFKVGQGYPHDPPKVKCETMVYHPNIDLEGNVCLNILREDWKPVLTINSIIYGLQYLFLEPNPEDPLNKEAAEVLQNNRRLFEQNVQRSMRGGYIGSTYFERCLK
Target sequence (Q13564 whole entry, looked up): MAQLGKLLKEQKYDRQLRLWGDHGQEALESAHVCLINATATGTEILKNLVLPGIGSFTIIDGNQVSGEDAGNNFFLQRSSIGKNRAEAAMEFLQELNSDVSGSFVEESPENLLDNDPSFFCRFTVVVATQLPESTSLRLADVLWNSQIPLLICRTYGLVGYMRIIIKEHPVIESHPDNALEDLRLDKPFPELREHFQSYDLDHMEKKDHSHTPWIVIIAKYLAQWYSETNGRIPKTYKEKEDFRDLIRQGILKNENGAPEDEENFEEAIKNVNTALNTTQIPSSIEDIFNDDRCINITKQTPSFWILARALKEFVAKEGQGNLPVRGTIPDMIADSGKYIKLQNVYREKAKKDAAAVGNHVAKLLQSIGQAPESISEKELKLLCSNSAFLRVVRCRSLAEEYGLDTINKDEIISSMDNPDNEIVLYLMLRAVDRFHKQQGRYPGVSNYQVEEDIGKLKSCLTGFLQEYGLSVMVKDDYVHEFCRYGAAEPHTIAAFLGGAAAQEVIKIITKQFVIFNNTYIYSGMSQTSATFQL
FAS-TE inh: FAS thioesterase domain inhibitors, primary screen, biochemical, fluorescence intensity, uHTS | recombinant FAS-TE, OMFH fluorogenic substrate, fluorescence endpoint | inhibition, % at 15 µM | Fatty acid synthase (Homo sapiens), P49327 | hit rate 0.67% among 360,000 | AID 602261, 2012;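 active = compounds whose normalised, plate-corrected inhibition of enzyme fluorescence in the single-dose primary screen is 50% or more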;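 note: 0% = DMSO with enzyme and 100% = substrate without enzyme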
PfGluPho inh: PfG6PD enzyme inhibitors, primary screen, biochemical, fluorescence intensity, uHTS; PfGluPho enzyme, NADPH resazurin-diaphorase fluorescence; hit rate 0.78% among 350,000; glucose-6-phosphate dehydrogenase-6-phosphogluconolactonase (Plasmodium falciparum 3D7); inhibition, % at 20 µM;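 active = inhibition reaching at least a set limit at 20 µM in the primary screen, cut at about 59% in these data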;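 note: 0% = DMSO wells with substrate and 100% = DMSO wells lacking glucose-6-phosphate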
KLK7 zymogen act: proKLK7 zymogen activators, primary screen, biochemical, fluorescence intensity; purified proKLK7, EDANS-DABCYL substrate fluorescence; 100% is mature enzyme control, 0% vehicle; Kallikrein-7 (Homo sapiens), P49862; AID 652039, 2013; activation, % at 7 µM; hit rate 0.9% among 370,000;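 active = activation above the mean of all tested compounds plus 3 SD, computed per campaign excluding outliers beyond control limits, cut at about 13% in these data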
Numbers without * were called inactive; i = inactive; / = no result given; + = active, no number.

SMILES | Neddylation inh | FAS-TE inh | PfGluPho inh | KLK7 zymogen act
COc1ccc(NC(=O)c2ccco2)cn1 | i | -4.7 | 5.4 | 0.0
CN(c1c2c(nc3ncnn13)CCCC2)C1CCCCC1 | / | / | / | 0.7
Cn1c2ccccc2c2cc(/C=N/NC(=O)c3ccc(O)cc3O)ccc21 | + | 5.8 | 6.7 | /
O=C(COC(=O)/C=C/c1ccccc1Cl)NC1CC1 | i | -7.2 | -3.8 | -0.1
Cn1cc(-c2coc3c(C(=O)NCc4ccco4)cccc23)cn1 | i | -6.8 | / | /
CCN1CCN(c2cc(N3CCN(C(=O)c4ccco4)CC3)c3c4c(onc24)-c2ccccc2C3=O)CC1 | i | 8.6 | 67.9* | /
CN1C(=O)CC(Nc2cccc3cccc(N)c23)C1=O (stereo not given) | i | -3.2 | 63.8* | /
CC(C)(C)c1nnc2sc(SCC(=O)c3ccc(Cl)cc3)nn2c1=O | i | 50.8* | -4.2 | /
O=C(Nc1ccccc1F)c1cc(-c2ccco2)nc2ccccc12 | + | 3.9 | 16.9 | -10.0
CC1CCCCC1N(C(=O)c1cc(C2CC2)on1)C1CCCCCC1 (stereo not given) | / | / | / | 0.5
COc1ccc(S[C@]2(C(=O)N3CCN(C(C)=O)CC3)CC(=O)N(C(=O)CCc3ccccc3)[C@@H]2c2ccc(OC)cc2)cc1 | / | / | / | 1.1
CCc1ccc([C@@H]2CC=C(C(=O)O)[C@H](c3ccc(C(C)(C)C)cc3)N2S(=O)(=O)c2ccc(C)cc2)cc1 | i | 54.3* | -22.6 | 0.1
CCNC(=O)N(C(=O)NCC)n1c(C)nnc1C | i | -10.1 | 2.8 | 15.7*
O=C(Nc1nc(-c2ccccc2)cs1)c1cccc([N+](=O)[O-])c1 | i | 56.9* | 5.6 | 0.5
COc1ccc(C2C(C(=O)Nc3cc(OC)ccc3OC)CCC(=O)N2c2ccc(OC)cc2)cc1 (stereo not given) | / | / | / | 0.4
CN1C(=O)c2cc(NC(=O)Nc3ccccc3)ccc2OC[C@H]2O[C@@H](CC(=O)NC3CCC3)CC[C@@H]21 | / | / | / | 0.3
COc1ccc(COc2ccc3c(C)cc(=O)oc3c2)cc1 | i | 28.9 | -1.8 | -1.6
COc1cc2c(cc1OC)-c1cc(Nc3ccccc3)nc(=O)n1CC2 | i | -1.7 | -1.3 | 2.6
Cc1ccc(C(C[N+](=O)[O-])c2c(-c3ccccc3O)[nH][nH]c2=O)cc1 (stereo not given) | + | -4.5 | -11.6 | 0.9
CCN(C(=O)CN(C1=NC2CS(=O)(=O)CC2S1)c1ccc(OC)cc1)c1cccc(C)c1 (stereo not given) | i | -4.7 | / | 0.2
CC(C(=O)Nc1ccc2nccnc2c1)N1C(=O)C2C3C=CC(C3)C2C1=O (stereo not given) | + | -0.1 | 0.1 | 0.8
CCC1CCCCN1CCCNC(=O)c1ccc2c(c1)N(Cc1c(F)cccc1Cl)C(=O)CS2 (stereo not given) | i | 0.5 | 1.8 | 0.2
CCCCCCNC(=O)C1CSCCS(=O)(=O)N1Cc1ccc(F)cc1 (stereo not given) | / | / | / | -0.1
Cc1ccc(S(=O)(=O)N2C[C@H]3[C@H]4C(=O)N(Cc5ccccc5)C(=O)[C@H]4CC(=O)[C@H]3[C@@H]2c2ccccc2F)cc1 | i | 46.7 | / | 0.1
O=C(/C=C/c1ccc(F)cc1)NC(=S)NNC(=O)c1cnccn1 | + | 1.8 | -10.9 | -0.2
SMILES | Neddylation inh | FAS-TE inh | PfGluPho inh | KLK7 zymogen act
COc1ccc(NC(=O)c2ccc(CN(c3cc(Cl)ccc3C)S(=O)(=O)c3ccccc3)cc2)cc1OC | i | 62.2* | 7.7 | 0.2
CCC(CC)NC(=O)COc1ccc(OC)cc1C=O | + | -4.5 | -6.1 | -33.7
O=C(CSc1ccccc1)N1CCC(Oc2cccnc2)CC1 | / | / | / | -0.1
Brc1ccc(CNc2ccc3ncccc3c2)cc1 | + | 15.9 | 36.0 | -4.5
O=C(N/C(=C\c1cccc([N+](=O)[O-])c1)C(=O)N1CCOCC1)c1ccc([N+](=O)[O-])cc1 | i | 46.9 | -4.6 | -0.5
Oc1cc2c(cc1O)[C@@H](c1ccccc1)CNCC2 | i | -4.5 | 68.9* | 0.3
COC(=O)[C@]12C[C@H](CC(=O)NCc3cccs3)C(=O)N(CCc3ccc(OC)c(OC)c3)C1=C[C@H](COCc1ccccc1)O[C@@H]2C | / | / | / | 0.9
CC1CCC(=NNS(=O)(=O)c2ccc([N+](=O)[O-])cc2)CC1 (stereo not given) | i | 58.0* | 32.8 | -0.6
CCc1ccc(N2CSC3=C(C#N)C(c4cccs4)CC(=O)N3C2)cc1 (stereo not given) | i | 4.2 | 62.4* | /
C=CC#CC[N+]1(CC#Cc2ccccc2)CCOCC1 | i | -8.1 | 71.7* | -0.1
O=[N+]([O-])c1ccc(N/N=C/c2ccc[nH]2)cc1 | i | -7.4 | 81.0* | 0.1
Cc1cc(/C=N/NC(=O)c2cccc(N(C)C)c2)c(C)n1-c1cc(C(=O)O)cc(C(=O)O)c1 | + | -2.7 | -17.1 | /
CCc1nc2ccc(C(=O)NCCc3ccccn3)cn2c1N(C)Cc1ccc(N(C)C)cc1 | i | -6.2 | / | 0.4
CC(C)c1cc(C(C)C)c(S(=O)(=O)N2CCC(C(=O)NCC3COCCO3)CC2)c(C(C)C)c1 (stereo not given) | / | / | / | 0.1
Nc1c(C(=O)NC2CC2)c2nc3ccccc3nc2n1-c1ccc2c(c1)OCO2 | + | 2.2 | -1.9 | 0.7
Fc1ccc2[nH]c3c(N4CCc5ccccc5C4)ncnc3c2c1 | + | 14.1 | 7.6 | -1.5
Cc1occc1C(=O)N/N=C/c1sc(N2CCOCC2)nc1-c1ccccc1 | i | -5.9 | -1.6 | -0.3
COc1cc2cc(CN(Cc3nnnn3Cc3ccco3)C3CCCCC3)c(=O)[nH]c2cc1OC | / | -6.8 | 35.7 | 12.8*
Cc1ccc2c(c1)C(=O)N1[C@H]3c4cc(Br)ccc4OC[C@@H]3[C@H](c3ccccc3)[C@]1(C)C(=O)N2 | i | 32.6 | -6.8 | -1.0
N#CC1=C(N)N(c2ccccc2)C(c2ccco2)C1(C#N)C#N (stereo not given) | + | -1.1 | -14.8 | -0.5
Cc1cc2cc3c(=O)[nH]c(=O)cc-3n(CC(O)C(O)C(O)CO)c2cc1C (stereo not given) | i | -7.4 | 6.5 | -4.6
O=C(NC1CCCN(Cc2ccc(Cl)cc2)C1)c1cnc2ccccn2c1=O (stereo not given) | + | 6.2 | -13.6 | 5.1
CC(C)C[C@@H]1COc2cc(N3CCCC3)ccc2S(=O)(=O)N1C | / | / | / | -0.6
COC(=O)[C@]12C[C@H](CC(=O)N3CCOCC3)C(=O)N(CCc3ccc(OC)c(OC)c3)C1=C[C@H](COCc1ccccc1)O[C@@H]2C | / | / | / | 0.1
COc1ccc(Cn2nnnc2CN(Cc2cc3ccc(C)cc3[nH]c2=O)C2CCCC2)cc1 | i | 20.8 | 4.8 | 14.9*
SMILES | Neddylation inh | FAS-TE inh | PfGluPho inh | KLK7 zymogen act
Nc1cccc2cc(S(=O)(=O)O)ccc12 | + | 0.1 | 32.8 | 6.8
O=C(CSc1nc2c(c(=O)[nH]1)CCCC2)N1CCOCC1 | / | / | / | 0.6
O=C(c1ccccc1)n1ccc(-c2cnc(-c3ccccc3)s2)n1 | / | 35.5 | -3.5 | -5.1
C=CCn1c(-c2cccs2)nc2ccccc21 | / | -0.3 | 8.0 | 1.4
CN(C)CCCNC(=O)c1cccc(-c2ccc3nccn3c2)c1 | i | -10.0 | / | -0.6
CC1(C)C=C(c2ccc(C(=O)O)s2)CC(C)(C)N1 | i | -8.4 | 5.0 | -0.1
COc1ccc([N+](=O)[O-])cc1NC(=O)CSc1nc(C)cc(C)n1 | i | 18.0 | 39.0 | -0.9
